Compound activity from PubChem BioAssay.
Sampled rows, rich in hits. Any-hit rate of the full collection: about 3.3%.
TsaE inh: YjeE (TsaE) inhibition, E. coli | P0AF67 | purified YjeE enzyme, qHTS inhibition assay | Potency, µM | 71,000 tested, 0.05% active | AID 605
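Purified YjeE (10 uM) with BODIPY Texas Red-labeled ADP probe (2 uM); compounds pin-transferred, 15 min at room temperature. Binding inhibition read as decreased fluorescence polarization; ADP titration as control.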
BRCT PPI red: disrupts BRCA1 BRCT binding to phosphoprotein, red fluorophore readout | Potency, µM (titrated, usually from 76.9 µM), hits mostly inhibitors | AID 892 | 75,000 tested, 0.03% active | BRCT-phosphopeptide binding, red fluorescence polarization | P38398
Target sequence (P38398 whole entry, looked up): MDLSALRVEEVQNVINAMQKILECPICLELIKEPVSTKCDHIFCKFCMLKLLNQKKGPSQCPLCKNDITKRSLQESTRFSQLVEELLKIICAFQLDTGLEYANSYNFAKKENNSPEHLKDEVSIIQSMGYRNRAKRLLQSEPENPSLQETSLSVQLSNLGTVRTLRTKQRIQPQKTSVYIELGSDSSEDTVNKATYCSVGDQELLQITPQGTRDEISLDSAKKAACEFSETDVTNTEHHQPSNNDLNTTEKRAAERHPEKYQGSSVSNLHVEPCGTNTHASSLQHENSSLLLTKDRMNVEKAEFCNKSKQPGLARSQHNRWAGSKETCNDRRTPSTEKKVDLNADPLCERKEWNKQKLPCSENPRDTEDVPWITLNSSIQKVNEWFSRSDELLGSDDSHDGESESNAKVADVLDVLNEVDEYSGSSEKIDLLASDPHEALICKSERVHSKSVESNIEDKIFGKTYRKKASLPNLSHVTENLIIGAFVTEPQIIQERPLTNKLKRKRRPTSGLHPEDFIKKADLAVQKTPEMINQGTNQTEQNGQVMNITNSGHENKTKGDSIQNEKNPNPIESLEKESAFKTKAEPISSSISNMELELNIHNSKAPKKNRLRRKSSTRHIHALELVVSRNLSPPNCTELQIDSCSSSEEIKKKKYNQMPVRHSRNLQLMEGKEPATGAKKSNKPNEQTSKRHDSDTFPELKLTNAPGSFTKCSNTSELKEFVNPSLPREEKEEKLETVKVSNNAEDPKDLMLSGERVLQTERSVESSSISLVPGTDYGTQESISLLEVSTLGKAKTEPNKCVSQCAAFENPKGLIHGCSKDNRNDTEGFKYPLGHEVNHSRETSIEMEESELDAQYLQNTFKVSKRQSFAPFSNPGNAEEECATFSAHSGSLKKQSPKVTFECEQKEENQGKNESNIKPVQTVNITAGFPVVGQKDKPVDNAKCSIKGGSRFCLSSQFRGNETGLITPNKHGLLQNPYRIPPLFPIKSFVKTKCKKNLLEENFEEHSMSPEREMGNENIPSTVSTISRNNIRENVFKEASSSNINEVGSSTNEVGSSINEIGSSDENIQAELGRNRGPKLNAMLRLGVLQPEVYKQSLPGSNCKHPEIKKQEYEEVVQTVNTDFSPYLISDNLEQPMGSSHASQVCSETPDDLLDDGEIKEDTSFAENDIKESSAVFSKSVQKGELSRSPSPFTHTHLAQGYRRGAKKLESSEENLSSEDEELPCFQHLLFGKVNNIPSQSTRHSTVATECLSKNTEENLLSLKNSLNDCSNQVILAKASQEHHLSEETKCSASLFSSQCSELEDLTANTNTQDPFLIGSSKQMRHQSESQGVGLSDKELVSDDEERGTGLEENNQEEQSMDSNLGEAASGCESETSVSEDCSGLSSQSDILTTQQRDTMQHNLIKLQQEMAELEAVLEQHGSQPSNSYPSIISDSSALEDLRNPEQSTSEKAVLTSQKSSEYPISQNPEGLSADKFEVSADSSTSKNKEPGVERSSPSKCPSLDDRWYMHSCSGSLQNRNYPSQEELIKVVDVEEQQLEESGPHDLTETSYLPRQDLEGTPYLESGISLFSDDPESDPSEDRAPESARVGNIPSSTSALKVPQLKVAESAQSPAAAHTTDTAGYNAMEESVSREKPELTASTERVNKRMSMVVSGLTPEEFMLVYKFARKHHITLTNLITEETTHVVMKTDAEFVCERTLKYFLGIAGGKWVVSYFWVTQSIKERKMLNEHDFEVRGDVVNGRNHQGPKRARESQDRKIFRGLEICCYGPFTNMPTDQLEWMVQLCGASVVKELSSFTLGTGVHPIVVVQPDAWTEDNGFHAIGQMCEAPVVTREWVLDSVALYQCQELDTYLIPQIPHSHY
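Fluorescence polarization: 100 nM His-tagged BRCA1 BRCT with 100 nM TAMRA-labelled phospho-BACH1 decapeptide, phosphate buffer pH 7.3 with 150 mM NaCl, DTT, 0.01% Tween 20; 12 min RT. Binding inhibition seen as FP decrease.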
HEK293 cAMP cs: parental HEK293 cAMP activation (counter-screen) | parental HEK293 CNG cAMP sensor, membrane potential fluorescence | Potency, µM (highest dose often 57.1 µM), most hits filed as activators | 73,000 tested, 2.5% active; note: nearly all actives have a fitted effect of over 55% in size
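Counterscreen for endogenous-receptor signalling: CNG-channel HEK 293 cells report cAMP rise by membrane depolarization. After 60 min dye equilibration with 100 uM RO 20-1724, compounds incubated 30 min before bottom-read fluorescence at 590 nm.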
TSHR ag: agonists of human thyroid stimulating hormone receptor; P16473; HEK293-CNG-TSHR cells (CNG channel as cAMP sensor), membrane potential dye, cAMP; Potency, µM (highest dose often 57.1 µM), usual class: activators; 73,000 tested, 0.48% active; AID 926; active = well fitted activation curve with a large enough effect in the main read-out, with a control signal flat, not every such curve was filed as active; inconclusive = small, poorly fitted or top-dose-only effect, or a change in a side signal; inactive = no such curve, though single readings can be large or run the other way; reference of the percent scale not stated here;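 note: the control signal comes from parental cells without the receptor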
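cAMP rise detected as CNG-channel membrane depolarization by fluorescent dye (emission 590 nm), 30 min after compound, following 60 min dye loading containing 100 uM RO 20-1724 at room temperature. Cells: TSHR/CNG HEK 293, with parental CNG HEK 293 as control.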
BRCT PPI green: BRCA1 BRCT-phosphoprotein interaction inhibition. P38398. Potency, µM (highest dose often 76.9 µM), usual class: inhibitors. AID 875. 75,000 tested, 0.05% active. BRCA1 BRCT-phosphopeptide binding, green fluorescence polarization
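Fluorescence polarization: His-tagged BRCT (~35 kDa BRCA1 C-terminus, 250 nM) bound to 100 nM fluorescein-labeled phosphorylated 10-aa BACH1 peptide, pH 7.3 phosphate buffer with DTT and Tween 20. Compounds incubated 12 min at room temperature; inhibition read as lowered polarization.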
Hsp90 Hop PPI: changes Hsp90-Hop TPR2A binding signal, up or down | AlphaScreen TPR2A-His6 binding biotin-Hsp90 C-terminal peptide | Potency, µM (titrated, usually from 57 µM) | 71,000 tested, 0.44% active | AID 595; active = well fitted curve in either direction with a large enough effect; inconclusive = small, poorly fitted or top-dose-only effect, or another doubt
Numbers stand for hits; i = inactive; ? = inconclusive; nt = no result shown; [ ] = dose if it differs, or a comment. Unless noted, calls come from the whole dose curve; as a rule, active = well fitted curve in the direction sought with a large enough effect; inconclusive = small, poorly fitted or top-dose-only effect, or another doubt; inactive = no such curve, though single readings can be large; an effect the other way counts as inactive or inconclusive.

SMILES | TsaE inh | BRCT PPI red | HEK293 cAMP cs | TSHR ag | BRCT PPI green | Hsp90 Hop PPI
Cn1c(=O)c(-c2cc(F)cc(F)c2)nc2cnc(N3CCNCC3)nc21 | i | i | i[0.457 µM] | nt | i | i
CCCCC[C@H](O)c1cccc(OCc2ccc3ccccc3n2)c1 | i | i | 20µM | ? | i | i
CN(O)/C=c1/ccc2c(n1)C(=O)C=CC=2 | i | i | i | i | i | 2µM
Cc1cc2c(c(=O)o1)[C@@H](O)[C@H]1O[C@@H]1C2=O | nt | i[15.4 µM] | i[11.4 µM] | i[11.4 µM] | i[15.4 µM] | nt
NC(=O)NC(=O)[C@H]1CCCC[C@@H]1C(=O)O | i | i[15.4 µM] | i[11.4 µM] | i[11.4 µM] | i[15.4 µM] | i[11 µM]
CNCC[C@@H](Oc1ccccc1C)c1ccccc1 | i | i | 31.6µM | ? | i | i
O=C(c1c(Cl)nc2sccn12)N1CCN(c2cccc(Cl)c2)CC1 | i | i | 32µM | ? | i | i
CNC1CCC(c2ccc(Cl)c(Cl)c2)c2ccccc21 (configuration not stated) | nt | i | nt | nt | i[3.08 µM] | nt
O=C(Nc1ccccc1)N1CCC2(CC1)CCN(C(=O)c1ccncc1)CC2 | i | i | ? | ? | i | i
O=C(O)C(S)[C@@H](S)C(=O)O (some centres not stated) | nt | i | nt | nt | i[3.08 µM] | nt
Cc1sc2ncnc(N3CCCCC3C)c2c1C (configuration not stated) | i | i | 25.1µM | ? | i | i
CCN1CCN(S(=O)(=O)c2ccc3[nH]c(=O)oc3c2)CC1 | i | i | 31.6µM | ? | i | i
Cc1cnn(-c2ccc3nnc(-c4ccc(Br)cc4)n3n2)c1 | i | i | 10µM | ? | i | i
CCc1c(O)nc(SCC(=O)Nc2ccc3c(c2)CCC3)[nH]c1=O | i | i | 25.1µM | ? | i | i
C=C(C)C(O)C(CC/C=C(\C)C(=O)OCC)OC (configuration not stated) | nt | i[15.4 µM] | i[11.4 µM] | i[11.4 µM] | i[15.4 µM] | nt
CCN(CC)CCCC(C)n1c(-c2ccccc2)nc2c(NC3CCCCC3)nc(C)nc21 (configuration not stated) | i | i | ? | ? | i | i
CCOC(=O)CCN1C(=O)[C@H]2[C@H]3[C@H](O)[C@H](O)C/C(=N/NC(=O)OCc4ccccc4)[C@@H]3CC[C@@H]2C1=O | nt | i[15.4 µM] | i[11.4 µM] | i[11.4 µM] | i[15.4 µM] | nt
COc1ccc(CNc2nc3nc(C)cc(C)n3n2)cc1OC | i | i | i | i | i | i
N#Cc1c(SCC(N)=O)nc(-c2ccccc2)c2c1CCCC2 | i | i | 20µM | ? | i | i
CC1CCN(c2nc(-c3ccncc3)nc3ccccc23)CC1 | i | i | ? | ? | i | i
O=C(CSc1nnnn1-c1ccccc1)N1CCc2ccccc2C1 | i | i | 15.8µM | ? | i | i
COc1ccc(S(=O)(=O)Nc2ccc3c(c2)OCO3)cc1C(=O)O | nt | i | 32µM | ? | i | nt
CCOC(=O)c1[nH]c(C)c(C(=O)c2cc(F)ccc2F)c1C | i | i | i | 32µM | i | i
Cc1ccc2ccccc2c1COC(=O)c1nonc1N | i | i | 16µM | ? | i | i
O=C(CN1CCC(n2nnc3cc(F)ccc32)CC1)Nc1ccccc1N1CCOCC1 | i | i | i | i | i | i
SMILES | TsaE inh | BRCT PPI red | HEK293 cAMP cs | TSHR ag | BRCT PPI green | Hsp90 Hop PPI
O=C(NC1CCCCC1)C(c1ccccc1F)N(Cc1ccco1)C(=O)Cn1nnc2ccccc21 (configuration not stated) | i | i | 20µM | ? | i | i
COc1ccc(Oc2ncc3nc(-c4cc(F)cc(F)c4)c(=O)n(C[C@H]4CCCO4)c3n2)cc1 | i | i | i | i | i | i
COc1ccc(C(C(=O)NC2CCCC2)N(C(=O)c2ccco2)c2ccc3c(c2)OCO3)cc1OC (configuration not stated) | i | i | i | 10µM | i | i
NCCCNCCCCNCCCN | i | i | i | i | i | i
Cc1cccc(OCc2nnc(SCc3cc(=O)n4cc(Br)ccc4n3)o2)c1 | i | i | 13µM | ? | i | i
COC(=O)c1ccccc1NC(=O)CN1CCC(n2nnc3cc(F)ccc32)CC1 | i | i | 25.1µM | ? | i | i
CCOc1ccc2[nH]c(=O)c(CN(Cc3ccco3)Cc3nnnn3Cc3ccccc3)cc2c1 | i | i | 32µM | ? | i | i
Cc1cc(C)n2nc(NCc3cccc(Br)c3)nc2n1 | i | i | i | 1µM | i | i
CC1(C)CCC[C@@]2(C)[C@@H]1CC[C@]1(C)OC(=O)C[C@@H]21 | i | nt | ? | ? | nt | ?
CC(C)Cc1nc2oc3c(N4CCN(CCO)CC4)ncnc3c2c2c1CCCC2 | i | i | 16µM | ? | i | i
O=C(CSc1nc2ccccc2c(=O)n1Cc1ccco1)NCc1ccccc1 | i | i | 25µM | ? | i | ?
CCOC(=O)C1CCCN(CC(=O)NC2=Nc3ccccc3N=C(C)C2c2ccccc2)C1 (configuration not stated) | i | i | i | 25µM | i | i
CCc1cc2c(nc1CC)CCN(CC/C(C)=N/OC[C@@H](O)[C@@H]1O[C@@H]3OC(C)(C)O[C@@H]3[C@H]1O)C2 | nt | i[15.4 µM] | i[11.4 µM] | i[11.4 µM] | i[15.4 µM] | nt
COc1cccc(Cn2c(=O)c(-c3ccc(Cl)cc3)nc3cncnc32)c1 | i | i | i | i | i | i
CCC(C(=O)NCc1ccco1)N(C(=O)CNS(=O)(=O)c1ccc(C)cc1)c1ccccc1OC (configuration not stated) | i | i | 15.8µM | ? | i | i
COc1cccc(Cn2c(=O)cnc3cnc(OC)nc32)c1 | i | i | ? | ? | i | i
CC(=O)OCC1OC(C#CC(C)(C)C)C=CC1OC(C)=O (configuration not stated) | nt | i[15.4 µM] | i[11.4 µM] | ? | i[15.4 µM] | nt
Cc1nc(NC(C)c2ccccc2)c2oc3ccccc3c2n1 (configuration not stated) | i | i | 16µM | ? | i | i
COC(=O)[C@@]1(Cc2ccccc2)[C@H]2c3cc(C(=O)N4CCCC4)n(CCO)c3C[C@H]2CN1C(=O)c1ccccc1 | i | i | i | i | i | i
C/C(N)=C(/C#N)C(=O)CSc1nnc(SCc2ccc(Cl)cc2)s1 | i | i | 31.6µM | ? | i | i
COC(=O)C1=C(C)N(C)C(C)=C(C(=O)OC)C1c1ccc(F)c(Br)c1 | i | i | 32µM | ? | i | i
O=C(c1cc(C(F)(F)F)cc(C(F)(F)F)c1)N1CCC2(CC1)CN(c1ncccn1)C2 | i | i | i | i | i | i
N[C@H](Cc1ccc(F)cc1)C(=O)O | i | i | i | i | i | i
COCCN(CCOC)c1nc(C)nc2c1nc(-c1ccccc1)n2CCCN(C)C | i | i | ? | ? | i | i
COc1ccc(-c2noc(C3CCCN(C(=O)CCc4ccccc4)C3)n2)cc1 (configuration not stated) | i | i | 25µM | ? | i | i
CCC(=O)/C=C/C1C(C)=CCCC1(C)C (configuration not stated) | i | i | i | i | i | i
